This note sets out measurements from paper PMC9574860, “Chemical Toolkit for PARK7: Potent, Selective, and High-Throughput” (Journal of Medicinal Chemistry, 2022).

About 400 (5.1%) of roughly 7,900 compounds showed an effect of 50% or more. This excerpt belongs to a sample that is enriched for strong results.

Sequence of Parkinson's disease protein 7 (PARK7/DJ1) (Q99497 whole entry, looked up, the tested form may be a part): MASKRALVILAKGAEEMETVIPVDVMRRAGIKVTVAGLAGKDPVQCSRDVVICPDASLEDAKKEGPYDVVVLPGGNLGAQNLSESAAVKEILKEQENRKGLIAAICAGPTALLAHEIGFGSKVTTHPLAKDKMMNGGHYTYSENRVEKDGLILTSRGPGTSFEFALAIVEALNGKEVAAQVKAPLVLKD

This assay addresses Parkinson's disease protein 7 (PARK7/DJ1) (human, UniProt Q99497). The assay is described as follows: primary screen, percent inhibition; read as competition with a fluorescent probe by fluorescence polarization; higher = more effect of the substance. Conditions: 100 µM. The method in brief: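 Covalent fragments at 100 μM final were incubated 2 h with 0.2 μM PARK7, then 20 nM probe JYQ-107 added for a further 2 h. Fluorescence polarization read at 480/520 nm; relative FP loss versus reference controls gave remaining enzyme activity.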
Take `CN(CC(=O)Nc1c(Cl)cccc1Cl)C(=O)CCl`: the Inhibition % amounted to 7.36%.

Turning to `Cc1ccccc1CCNC(=O)n1ccnc1`, the Inhibition % is recorded as 101%. The result for `C=CC(=O)N1CCCN(Cc2nccn2C)CC1` reads 10.6%; that for `COCC1(C(=O)Nc2cccc(S(=O)(=O)F)c2)CCCC1`, 94.3%.

As to `CS(=O)(=O)NCCc1ccc(C(=O)CCl)s1`, the Inhibition % is 97.6%. For the compound `C=CC(=O)NC(C)c1c(C)nn(CC(F)(F)F)c1C` (centres unmarked), the Inhibition % was 4.48%.

`COc1ccc(C(C)(C)C)cc1S(=O)(=O)n1ccnc1C`: the Inhibition % came to 7.71%. For `C=CC(=O)N1CCN(CC2CCOCC2)CC1` the value was 12.9%; for `C=CC(=O)N1CC(C)(C)O[C@@]2(C[C@@H]3CC[C@H]2C3)C1`, 10.3%; for `O=C(CCl)NNC(=O)c1ccccc1`, -3.2%. For the compound `C=CC(=O)Nc1ccccc1CN1CCOCC1`, the Inhibition % is 8.41%.

On to `CC(=O)N1c2ccc(C(=O)CCl)cc2CC1C` (centres unmarked), for which the Inhibition % came out at 5.96%. For `CC(=O)NCc1ccc(C(=O)CCl)s1` the value was 91.1%; for `O=S(=O)(C=Cc1ccccc1)Nc1ccc(F)c(F)c1`, 1.18%.

Turning to `CN1CCCN(C(=O)c2ccc(S(=O)(=O)F)cc2)c2ccccc21`, the Inhibition % came out at 17.9%. The result for `COC[C@@H]1C[C@H](OC)CN1C(=O)c1c[nH]c(C#N)c1` reads 1.56%; that for `COc1ccc(NC(=O)C(C#N)=Cc2ccco2)cn1`, 10.5%; that for `O=C(CCl)Nc1ccc(Cl)c(F)c1`, 36.8%.

Take `O=C(C=CC1=CCCC1)N1CCCC(N2CCNC2=O)C1` (centres unmarked): the Inhibition % is 28%. The result for `CCn1nc(C)c(C(=O)Nc2cccc(S(=O)(=O)F)c2)c1Cl` reads 8.14%; that for `CC(C)c1ccccc1OCC1CO1` (centres unmarked), -4.39%. As for `COc1cccc(CN(C)C(=O)CCl)c1`, the Inhibition % worked out at 76.7%. For `CCCC(NC(=O)CCl)c1ccccc1` (centres unmarked), the Inhibition % is recorded as 14.5%. Consider `O=C(NCc1ccccc1)N1CCCCC1C1OCCO1` (centres unmarked), for which the Inhibition % came out at 6.92%. Consider `Cl.Nc1cccc2cc(S(=O)(=O)F)ccc12`, for which the Inhibition % is reported as 65.6%.

With `CC(C)C(=O)Nc1ccc(C(=O)CCl)cc1`, the Inhibition % was 2.39%. Turning to `Sc1nncc(-c2cccs2)n1`, the Inhibition % turned out to be 94.3%. In the case of `O=C(CCl)N1c2ccccc2CCc2ccccc21`, the Inhibition % is given as 61%.

For `Cc1ccc2cccc(OC(=O)N(C)C)c2n1`, the Inhibition % is 5.34%. The result for `CC(=O)NCCc1ccc(C(=O)CCl)cc1` reads 70.8%. As for `O=C(CCl)c1cn(-c2ccc(F)cc2)nn1`, the Inhibition % was 5.02%. As to `Cc1ccc(Oc2ccc(Cl)cc2NC(=O)CCl)cc1`, the Inhibition % came to 2.17%. On to `COc1nc(C)ccc1C(=O)Nc1cccc(S(=O)(=O)F)c1`, for which the Inhibition % was 11.7%. As to `N#Cc1ccc(N2CC(O)CC2c2cccc(F)c2)cn1` (centres unmarked), the Inhibition % turned out to be 3.63%. With `Fc1ccc(C2=NOC(CCl)C2)cc1` (centres unmarked), the Inhibition % turned out to be -2.86%. With `O=C(CCl)N1CCCc2ccccc21`, the Inhibition % is 69.2%.

In the case of `COc1ccc(CS)c(OC)c1`, the Inhibition % is on record as 5.78%. For `Cc1ccc2oc(C#N)nc2c1` the value was 9.34%. The result for `O=C(Nc1ccccc1F)N1CCC(C2OCCO2)CC1` reads 5.67%. Regarding `CC(C)C1NC(=O)C12CCCCCC2` (centres unmarked), the Inhibition % worked out at 9.56%. For `N#Cc1ccnc(S)c1` the value was 67%; for `Cc1ccc(NC(=O)CN2CCSC2=O)cc1C`, 1.36%; for `CC1(C)OB(c2ccc3cc(N)ccc3c2)OC1(C)C`, 87.8%. For `O=C(N1CCC1c1ccccc1)n1ccnc1` (centres unmarked) the value was 11.7%; for `CSc1ccc(C(=O)CCl)cc1`, 89.6%.

For the compound `O=C(Cc1ccccc1Cl)N1CCCCC1C1OCCO1` (centres unmarked), the Inhibition % is 14.3%. Turning to `Cc1occc1-c1nnc(SC2CCOC2=O)n1C` (centres unmarked), the Inhibition % was 12.4%. For `O=C(CCCCl)N1CCCCC1` the value was 2.86%; for `O=C(CCl)Nc1cccc(S(=O)(=O)N=C2CCCN2)c1`, 18.3%. For `O=C(CCl)Nc1cc(C(F)(F)F)ccc1-n1cncn1` the value was 32.5%; for `C=CC(=O)N1CC(=O)NC2CCCCC21` (centres unmarked), 24.2%; for `O=C(Nc1ccccc1)NN(C(=O)CCl)c1ccccc1`, 93.5%. The result for `Cc1noc2ncc(S(=O)(=O)OCC(F)(F)F)cc12` reads 18.2%. Turning to `C=CC(=O)Nc1ccc(Cl)cc1`, the Inhibition % is given as 5.59%. With `C=CC(=O)NCCc1ccc(F)cn1`, the Inhibition % turned out to be -26.8%. For `Cn1c(=O)oc2cc(C(=O)CCl)ccc21` the value was 0.517%; for `N#Cc1ccc2cc[nH]c2n1`, 68.4%; for `O=C1COc2ccc(C(=O)CCl)cc2N1`, 8.16%.

Turning to `O=S(=O)(F)c1ccc2[nH]ncc2c1`, the Inhibition % was 53%. Regarding `O=C(CCl)NC1CCCCNC1=O` (centres unmarked), the Inhibition % worked out at 13.7%.

For the compound `O=c1ccc2cc(S(=O)(=O)OCC(F)(F)F)ccc2o1`, the Inhibition % came out at 6.17%.

On to `O=C(CCl)Nc1ccc([N+](=O)[O-])cc1`, for which the Inhibition % turned out to be 32.8%. For `OB(O)c1ccc(OCc2ccc(Cl)cc2)cc1` the value was -0.814%. For `O=S(=O)(F)c1ccc(S(=O)(=O)Nc2ccncc2F)cc1` the value was 17.6%; for `O=C(CCl)NC(=O)NC12CC3CC(CC(C3)C1)C2`, 0.699%; for `Cc1nc(C2CC2)nc(S)c1C(=O)O`, 51.1%.

Take `O=C(CCl)Nc1ccccc1C(=O)Nc1ccc(F)cc1`: the Inhibition % is reported as 6.28%. Regarding `C=CC(=O)N(C)CC(=O)N1c2ccccc2NC(=O)CC1C` (centres unmarked), the Inhibition % was determined as 1.23%.

As for `C=CC(=O)NCc1ccc2c(c1)OCO2`, the Inhibition % worked out at 11.2%. For `Cc1ccc(NC(=O)CN2CCSC2=O)cc1F` the value was 3.32%; for `Cc1oncc1Cn1c(-c2ccncc2)noc1=O`, 59.3%. Take `c1cc2ccc(OCC3CO3)cc2[nH]1` (centres unmarked): the Inhibition % is given as 5.75%. As for `CN(C)CCOc1ccccc1B1OC(C)(C)C(C)(C)O1`, the Inhibition % is on record as 6.97%.

Consider `CC1(C)OB(c2cccc(N)c2)OC1(C)C`, for which the Inhibition % was 12.8%.

Turning to `O=c1c2ccsc2ncn1CCS(=O)(=O)F`, the Inhibition % turned out to be 19.7%.

As to `CN(Cc1ccc(Cl)s1)C(=O)CCl`, the Inhibition % was 30.4%. As to `O=C(CCl)c1c[nH]c2ccccc12`, the Inhibition % came to 37.9%. For `OB(O)c1cccc2c1OCCC2` the value was 4.89%.

With `C=CC(=O)N1CCC(c2ncc(C)s2)CC1`, the Inhibition % stood at 1.87%. The result for `O=C(CCl)N1CCN(C(=O)C2CC2)CC1` reads 56.1%.

`CC(C)(C)C(=O)NNS(=O)(=O)c1cccc(S(=O)(=O)F)c1`: the Inhibition % is 97.2%. The result for `O=C(c1cccnc1S)N1CCOC2(CCCC2)C1` reads 6.34%.

Consider `O=C(Cc1cccc(C(F)F)c1)Nc1cccc(S(=O)(=O)F)c1`, for which the Inhibition % turned out to be 52%.

Regarding `CN(C)C(=O)c1ccc(B2OC(C)(C)C(C)(C)O2)c(Cl)c1`, the Inhibition % was determined as 2.75%.

Regarding `O=c1[nH]c(S)nc2[nH]ncc12`, the Inhibition % is recorded as 4.43%.

Regarding `CCN(C(=O)CCl)C1CCCCC1`, the Inhibition % amounted to 9.37%. As for `C=CC(=O)Nc1cnn(C2CCOCC2)c1C`, the Inhibition % is 8.19%. The result for `Cc1cccc(NC(=O)CCl)c1` reads 8.99%; that for `N#Cc1nnc(-c2ccccc2)s1`, 11.8%; that for `Cc1ccc(CNC(=O)CCl)cc1`, 1%. The result for `N#CC(c1ccccc1)N1CCN(C(=O)CCl)CC1` (centres unmarked) reads 18.3%.

On to `CCC(=O)N1CCc2cc(C(=O)CCl)ccc21`, for which the Inhibition % is 3.43%. As to `O=S(=O)(F)c1cccc(Br)c1`, the Inhibition % was 16.4%. For `CN(Cc1cccc(C(F)(F)F)c1)C(=O)CCl` the value was 37.1%; for `COc1cc(C=C(C#N)C(N)=O)cc(Cl)c1OC(C)C`, 7.72%; for `O=S(=O)(F)c1cccc(S(=O)(=O)Nc2ncccn2)c1`, 16.8%.

For the compound `O=c1[nH]c(Cc2ccncc2)no1`, the Inhibition % was 6.48%. The result for `C=CC(=O)N1CCCN(C(=O)c2cccc(F)c2)CC1` reads 2.43%; that for `C=CC(=O)N1C[C@]2(C)COC[C@]2(C)C1`, 9.62%; that for `O=C(CCl)c1ccc(F)cc1`, 32.3%. The result for `CNC(=O)CNS(=O)(=O)C=Cc1ccc(Cl)cc1` reads 0.98%; that for `NC(=O)CCN(C(=O)CCl)c1ccc(F)cc1`, 37.5%.

For the compound `C=CC(=O)N1CCCC(C(=O)Nc2nc(C)cs2)C1` (centres unmarked), the Inhibition % is recorded as 5.32%. For `Cc1ccc(S)nn1` the value was 28.1%. The result for `C=CC(=O)N1CCCCC1c1noc(C2CC2)n1` (centres unmarked) reads 29.3%.

Regarding `COc1cccc(CS)c1`, the Inhibition % was 15.4%. Consider `C=CC(=O)Nc1cccc(OC(F)F)c1`, for which the Inhibition % stood at 4.3%. For `O=C(CCl)NCC1CCOC1` (centres unmarked) the value was 8.14%.

Regarding `CC1CCN(C(=O)CCl)c2ccccc2S1` (centres unmarked), the Inhibition % is listed as 6.09%. As for `C=CC(=O)N1CCC[C@@H]2O[C@H](c3ccccc3)C[C@@H]21` (racemic), the Inhibition % was 5.3%. The result for `CCS(=O)(=O)N1CCc2cc(C(=O)CCl)ccc21` reads 11.9%; that for `CC(C)NC(=O)C(C#N)=Cc1ccccc1Cl`, 6.2%; that for `C=CC(=O)NCCc1cnn(C)c1`, 3.91%.

With `COc1ccc(NC(=O)CCl)cc1Cl`, the Inhibition % stood at 28.1%. The result for `O=C(CCl)c1ccc(F)c(F)c1` reads 22.1%. The result for `C=CC(=O)N1CCC(C)C(OC)C1` (centres unmarked) reads 7.85%; that for `C=CC(=O)N1CCC(C(=O)N(C)c2ccccc2)C1` (centres unmarked), 9.62%. Turning to `O=C1CCCc2cc(C(=O)CCl)ccc2N1`, the Inhibition % stood at 86.5%.

With `O=C(CCl)NC(=O)Nc1ccc2c(c1)OCO2`, the Inhibition % stood at 1.46%. Take `Cn1cc(S(=O)(=O)F)c(N)n1`: the Inhibition % is listed as 7.95%. As for `CC(=O)NCc1ccc(C(=O)CCl)o1`, the Inhibition % amounted to 92.2%. Regarding `COc1ccc(NC(=O)CCCl)cc1`, the Inhibition % is given as 4.56%. For `FC(F)(F)c1ccc(S)nn1` the value was 25.5%; for `CCN(CC)S(=O)(=O)c1ccc(NC(=O)CCl)cc1`, 90.5%; for `CNC(=O)Oc1cccc(O)c1`, 37.6%.
